COUP-TFII inh – inhibitors of human COUP-TFII (NR2F2). HEK293T NGFI-A luciferase reporter, luminescence. inhibition, % at 8.6 µM. 0.7% of 370,000 active;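 active = inhibition above a per-plate cutoff, mean inhibition of test wells between control levels plus 3 SD, cut at about 38% in these data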;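 also: cells cotransfected with COUP-TFII expression vector driving the NGFI-A reporter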
Cardio protect – protects H9c2 cardiomyocytes from peroxide injury; H2O2 injury protection, ATPLite, 2 h; protection from H2O2 cell death, % at 20 µM; 0.63% of 360,000 active;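 active = compounds giving at least 50% protection of heart cells from peroxide-induced death in the single-dose screen, raw or plate-pattern-corrected value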
GAA850 FXN act – frataxin GAA850 promoter activation | activation, % at 6 µM | HEK293 lucGAA850 FXN promoter luciferase reporter, 24 h; percent of 10 µM SAHA response | 0.56% of 360,000 active;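 active = activation above the average of all compounds screened plus 3 SD, cutoff fixed separately per campaign, cut at about 7.5% in these data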
SMARCA2 activ – activators of SMARCA2 function; 1% of 370,000 active; MG213 cells, MMTV-luciferase reporter, dexamethasone, overnight; activation, % at 9.1 µM; in the data active = activation above about 7.8%
Gli-Sufu antag – antagonists of Gli-Sufu signaling | Sufu-KO-LIGHT fibroblasts, Gli luciferase reporter luminescence | inhibition, % at 5 µM | 0.74% of 340,000 active | AID 588413;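 active = inhibition above about 55%, limit read from the data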
GalR3 antagonist – human GalR3 antagonism; O60755; HEK293 GalR3-CNG cAMP membrane potential fluorescence; galR3 body fused to GalR1 C-terminus; inhibition, % at 3 µM; 0.44% of 360,000 active; AID 651719;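 active = inhibition above the screen-wide average plus 3 SD, cut at about 13% in these data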;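 also: forskolin and galanin both at EC90 stimulate the cells; cAMP rise reported by CNG channel membrane potential dye signal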
Target sequence (O60755 1-299 limits assumed): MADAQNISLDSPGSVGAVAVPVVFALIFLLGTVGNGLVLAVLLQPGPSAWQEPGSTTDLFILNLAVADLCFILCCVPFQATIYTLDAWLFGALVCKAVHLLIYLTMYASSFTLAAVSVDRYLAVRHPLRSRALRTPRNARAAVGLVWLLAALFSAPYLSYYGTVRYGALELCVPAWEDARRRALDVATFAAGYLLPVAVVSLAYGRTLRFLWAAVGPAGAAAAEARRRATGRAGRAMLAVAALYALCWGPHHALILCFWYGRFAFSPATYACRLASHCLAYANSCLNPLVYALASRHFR
Gli antag conf – Gli-SUFU antagonism confirmation, single concentration | inhibition, % at 5 µM | 40% of 2,500 active | shares compounds with Gli-Sufu antag | Sufu-KO-LIGHT cells, Gli luciferase reporter, luminescence | AID 602428;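 active = mean inhibition at 5 µM reaching about 45%, limit read from the data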
SufuKO cytotox – cytotoxic in Gli-SUFU antagonist counter-screen; shares compounds with Gli-Sufu antag; Sufu-KO-LIGHT cells cytotoxicity, ATP luminescence; cytotoxicity, % at 5 µM; 32% of 2,500 active; AID 651994;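 active = mean cytotoxicity at 5 µM above about 25%, limit read from the data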;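 also: cells exposed to compound overnight for roughly 16 to 18 hours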
Wnt3a cs – counter-screen for Gli-SUFU antagonists: Wnt3a reporter inhibition. shares compounds with Gli-Sufu antag. Wnt-LIGHT cells, Wnt3a-driven luciferase reporter, luminescence. 20% of 2,500 active. inhibition, % at 6.25 µM;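 active = mean inhibition above about 25%, limit read from the data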
Numbers stand for hits; – = inactive; · = not tested or not shown. Compounds with a hit are over-represented: about 3.4% of the library has one in this group of screens.

SMILES	COUP-TFII inh	Cardio protect	GAA850 FXN act	SMARCA2 activ	Gli-Sufu antag	GalR3 antagonist	Gli antag conf	SufuKO cytotox	Wnt3a cs
CCOC1=C2[C@@H](CN(S(=O)(=O)c3ccc(C)cc3)[C@H]2c2ccc(CC)cc2)[C@H]2C(=O)N(C)C(=O)[C@H]2C1	–	–	·	–	·	–	·	·	·
COc1cc(/C=N/NC(=O)c2ccncc2)ccc1OC(C)=O	–	–	–	–	58	–	–	–	–
COc1ccc2c(CCNC(N)=S)c[nH]c2c1	–	–	–	–	–	–	·	·	·
CCNC(=O)/C(C#N)=C/c1c(N(Cc2ccccc2)Cc2ccccc2)nc2ccccn2c1=O	–	73	–	–	88	–	–	–	–
Cc1ccc(CC2SC(=Nc3ccccc3)N(c3ccccc3)C2=O)cc1 (centres undefined)	–	–	–	–	58	–	–	–	–
COc1cc(OC)nc(C(NC(=O)C2CCN(Cc3ccc(N(C)C)cc3)CC2)c2ccc(F)cc2)n1 (centres undefined)	–	–	–	–	·	–	·	·	·
COCCCN1C(=O)[C@H](CC(=O)NCc2ccc(OC)c(OC)c2)[C@]2(C(=O)OC)CCCCC=C12	–	·	·	–	·	·	·	·	·
CCOC(=O)N1C(=O)C[C@](Sc2ccc(OC)cc2)(C(=O)N(C)C)[C@H]1c1ccc(OC)cc1	–	·	·	–	·	·	·	·	·
C/C(=N\NC(=O)C(=O)Nc1cccc(Cl)c1)c1ccncc1	–	–	–	–	61	–	59	35	–
CC1=C(C(=O)OC(C)C)C(c2ccccc2)NC(=O)N1C (centres undefined)	–	–	–	–	57	–	–	–	–
CC[n+]1c(/C=C/N(C)c2ccccc2)oc2ccc(F)cc21	–	–	–	–	82	–	84	26	70
COC(=O)c1ccc2[nH]c(C)cc(=O)c2c1	–	–	–	–	–	–	·	·	·
CC(C)(O)C#Cc1ccc(C(=O)NCc2ccccc2)s1	–	–	–	–	–	–	·	·	·
CCCCc1nc(N2CCN(C(=O)c3ccco3)CC2)c(C#N)c2c1CCCC2	–	–	–	–	66	–	–	–	35
C=CCNC(=O)c1ccc(CN2CCC(Cc3ccccc3)CC2)cc1	–	–	–	–	56	–	–	–	–
CC(C)c1ncc(CO)n1Cc1c(Cl)cccc1Cl	–	–	–	–	·	–	·	·	·
Cc1ccc(S(=O)(=O)N(C)CC(=O)N(C)CCOc2ccccc2)cc1	–	–	–	–	·	–	·	·	·
Cc1oc(-c2ccccc2)cc1C(N)=O	–	–	–	–	100	–	–	–	–
CCCCc1c(-c2ccccc2OC)ncn1Cc1ccc(Cl)cc1Cl	–	·	·	–	·	–	·	·	·
C/C(=N/NC(=O)c1ccc2nc[nH]c2c1)c1cccs1	–	–	–	–	–	–	·	·	·
CCn1c2ccccc2c2cc(NC(=O)COC(=O)c3cc(Cl)cc(Cl)c3)ccc21	–	·	·	–	·	·	·	·	·
O=C(Nc1nnc(-c2cccs2)o1)c1cccc(F)c1	–	–	–	–	–	–	–	–	–
COc1ccc(CNCC(C)NCc2ccc(OC)c(OC)c2)cc1OC (centres undefined)	–	–	–	–	61	–	–	–	–
O=C(Cn1nc(C(=O)O)c2ccccc2c1=O)Nc1cccc(Br)c1	–	–	–	–	–	–	·	·	·
COc1ccc(C2CC(c3cccc(C)c3)n3ncnc3N2)cc1 (centres undefined)	–	–	–	–	–	–	·	·	·
Clc1ccc(-c2cn(-c3ccc(Cl)cc3)c3[n+]2CCCCC3)cc1	–	–	–	–	58	–	58	29	–
COc1ccc(C)cc1NC(=O)c1cnc2scc(C)n2c1=O	–	–	–	–	–	–	·	·	·
N#C/C(=C\c1ccc(N2CCOCC2)o1)C(=O)NCCc1ccccc1	–	–	–	–	–	–	·	·	·

Assay outcomes deposited in PubChem by several laboratories.
